Paper PMC7862700, “An all-to-all approach to the identification of sequence-specific readers for epigenetic DNA modifications on cytosine”

Legend:
Test in all cases: DAPPL (digital affinity profiling via proximity ligation, sequencing); 10 mM Tris-HCl pH 7.5, 50 mM NaCl, 1 mM DTT, 4% glycerol, room temperature, 30 min; GST-TFs on glutathione beads, 16-mer random dsDNA library, 0.1% formaldehyde crosslink after washing; high values mean tight binding
FEV = molecular target: T1, FEV (Homo sapiens, UniProt Q99581 1-238); settings: protein: recombinant; tags: N-terminal GST; dsDNA, one strand shown
T1 sequence: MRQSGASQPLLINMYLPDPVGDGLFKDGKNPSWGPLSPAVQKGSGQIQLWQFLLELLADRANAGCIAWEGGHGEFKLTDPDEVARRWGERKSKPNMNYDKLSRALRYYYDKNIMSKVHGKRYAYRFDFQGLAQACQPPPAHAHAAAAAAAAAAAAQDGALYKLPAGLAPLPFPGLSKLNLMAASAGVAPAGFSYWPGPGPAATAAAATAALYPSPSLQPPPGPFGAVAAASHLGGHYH
Method in brief: (§1)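 Pools of DNA-barcoded human transcription factors, expressed in yeast as GST fusions on glutathione beads and combined with a tag-only sample, were incubated with 200 nmole of a 16-mer random double-stranded DNA library. Incubation took 30 min at room temperature in Tris/NaCl/DTT/glycerol buffer and was followed by washing, 0.1% formaldehyde crosslinking, proximity ligation (BsaI/T4 ligase, 1 h, 37 °C), PCR amplification and sequencing on an Illumina NextSeq500. Binding signal is the ratio of a hexamer's read frequency for a factor to its frequency for the tag-only sample.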

ETV5 = ETV5 (Homo sapiens, UniProt P41161 1-510); settings: protein: recombinant; tags: N-terminal GST; dsDNA, one strand shown
ETV5, sequence (P41161 whole entry): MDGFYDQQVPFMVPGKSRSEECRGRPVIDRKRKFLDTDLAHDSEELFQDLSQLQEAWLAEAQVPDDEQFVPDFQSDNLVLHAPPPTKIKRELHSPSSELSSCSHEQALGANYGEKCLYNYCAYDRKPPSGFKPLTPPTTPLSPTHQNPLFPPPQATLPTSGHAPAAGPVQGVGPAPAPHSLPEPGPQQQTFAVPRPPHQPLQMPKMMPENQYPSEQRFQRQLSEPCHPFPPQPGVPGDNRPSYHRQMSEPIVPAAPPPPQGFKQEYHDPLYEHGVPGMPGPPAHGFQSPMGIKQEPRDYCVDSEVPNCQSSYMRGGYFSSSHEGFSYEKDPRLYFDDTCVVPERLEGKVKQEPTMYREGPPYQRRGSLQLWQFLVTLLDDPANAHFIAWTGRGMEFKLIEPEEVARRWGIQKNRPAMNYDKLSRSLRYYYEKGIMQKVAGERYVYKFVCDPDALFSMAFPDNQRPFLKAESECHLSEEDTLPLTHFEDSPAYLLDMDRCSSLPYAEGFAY
Method in brief: as §1

HSF1 = HSF1 (Homo sapiens, UniProt Q00613 1-529); settings: protein: recombinant; tags: N-terminal GST; chain copies: 3; dsDNA, one strand shown
HSF1, sequence (Q00613 whole entry): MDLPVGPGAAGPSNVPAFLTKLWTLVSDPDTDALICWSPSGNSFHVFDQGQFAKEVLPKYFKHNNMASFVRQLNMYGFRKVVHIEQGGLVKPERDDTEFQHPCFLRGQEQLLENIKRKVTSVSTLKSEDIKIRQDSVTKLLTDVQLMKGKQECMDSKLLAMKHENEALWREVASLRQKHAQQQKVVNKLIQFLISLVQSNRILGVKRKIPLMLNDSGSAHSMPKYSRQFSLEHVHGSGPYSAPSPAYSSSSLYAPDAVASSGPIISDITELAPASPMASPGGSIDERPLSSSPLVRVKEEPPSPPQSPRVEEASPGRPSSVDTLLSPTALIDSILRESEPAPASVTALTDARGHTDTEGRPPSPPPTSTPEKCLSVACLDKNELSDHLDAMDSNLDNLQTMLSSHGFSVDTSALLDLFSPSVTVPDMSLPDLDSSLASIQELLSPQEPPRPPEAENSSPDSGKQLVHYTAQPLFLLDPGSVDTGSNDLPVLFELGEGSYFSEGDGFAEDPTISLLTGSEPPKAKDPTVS
Method in brief: as §1

SPIC = molecular target: T2, SPIC (Homo sapiens, UniProt Q8N5J4 1-248); settings: protein: recombinant; tags: N-terminal GST; dsDNA, one strand shown
T2 sequence: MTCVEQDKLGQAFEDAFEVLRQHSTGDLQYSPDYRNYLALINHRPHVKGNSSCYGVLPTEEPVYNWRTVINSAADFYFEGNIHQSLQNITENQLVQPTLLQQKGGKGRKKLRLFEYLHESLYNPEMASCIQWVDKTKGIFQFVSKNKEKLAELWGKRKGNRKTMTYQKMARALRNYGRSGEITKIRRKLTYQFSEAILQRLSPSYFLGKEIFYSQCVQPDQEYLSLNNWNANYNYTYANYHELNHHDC
Method in brief: as §1

ELF4 = ELF4 (Homo sapiens, UniProt Q99607 1-663); settings: protein: recombinant; tags: N-terminal GST; dsDNA, one strand shown
ELF4, sequence (Q99607 whole entry): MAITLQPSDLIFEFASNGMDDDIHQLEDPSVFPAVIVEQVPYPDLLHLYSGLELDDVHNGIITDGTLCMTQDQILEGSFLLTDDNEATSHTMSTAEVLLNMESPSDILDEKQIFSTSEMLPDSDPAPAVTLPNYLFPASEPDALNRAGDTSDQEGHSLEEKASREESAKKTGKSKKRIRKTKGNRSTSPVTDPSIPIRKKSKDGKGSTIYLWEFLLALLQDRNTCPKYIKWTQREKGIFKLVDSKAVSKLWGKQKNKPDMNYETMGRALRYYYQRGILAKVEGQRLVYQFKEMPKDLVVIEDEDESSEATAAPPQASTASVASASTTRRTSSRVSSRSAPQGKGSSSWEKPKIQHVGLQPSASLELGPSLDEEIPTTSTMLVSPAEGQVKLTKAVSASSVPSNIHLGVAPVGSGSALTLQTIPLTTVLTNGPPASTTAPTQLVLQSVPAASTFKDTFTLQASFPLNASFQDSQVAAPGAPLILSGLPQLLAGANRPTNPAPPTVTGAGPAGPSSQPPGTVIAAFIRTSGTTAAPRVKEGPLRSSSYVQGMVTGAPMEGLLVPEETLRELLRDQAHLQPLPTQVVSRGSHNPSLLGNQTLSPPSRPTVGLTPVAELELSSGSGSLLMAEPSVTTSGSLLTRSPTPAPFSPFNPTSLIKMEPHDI
Method in brief: as §1

ELK4 = molecular target: T3, ELK4 (Homo sapiens, UniProt P28324-2 1-405); settings: protein: recombinant; tags: N-terminal GST; dsDNA, one strand shown
T3 sequence: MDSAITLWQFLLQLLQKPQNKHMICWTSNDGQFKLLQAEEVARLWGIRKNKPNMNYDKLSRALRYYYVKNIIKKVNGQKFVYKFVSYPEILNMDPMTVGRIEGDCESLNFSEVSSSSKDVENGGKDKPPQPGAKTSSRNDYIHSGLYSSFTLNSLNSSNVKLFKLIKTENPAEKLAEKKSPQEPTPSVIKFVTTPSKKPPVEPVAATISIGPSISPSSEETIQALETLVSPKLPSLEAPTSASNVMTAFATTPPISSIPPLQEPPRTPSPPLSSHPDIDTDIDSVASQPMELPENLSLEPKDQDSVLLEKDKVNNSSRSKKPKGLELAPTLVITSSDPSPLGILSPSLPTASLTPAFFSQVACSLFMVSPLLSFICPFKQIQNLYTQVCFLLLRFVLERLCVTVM
Method in brief: as §1

ETV2 = molecular target: T4, ETV2 (Homo sapiens, UniProt O00321 1-342); settings: protein: recombinant; tags: N-terminal GST; dsDNA, one strand shown
T4 sequence: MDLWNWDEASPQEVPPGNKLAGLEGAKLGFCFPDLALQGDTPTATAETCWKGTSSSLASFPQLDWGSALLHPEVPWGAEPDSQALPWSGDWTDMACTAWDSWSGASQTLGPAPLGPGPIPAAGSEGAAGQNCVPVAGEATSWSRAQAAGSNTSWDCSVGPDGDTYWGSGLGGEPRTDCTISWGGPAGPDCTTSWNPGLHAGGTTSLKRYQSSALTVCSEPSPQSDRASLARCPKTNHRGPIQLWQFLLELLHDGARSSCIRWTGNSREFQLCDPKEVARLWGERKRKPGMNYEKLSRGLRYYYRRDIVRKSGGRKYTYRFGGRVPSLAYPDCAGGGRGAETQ
Method in brief: as §1

ELF3 = molecular target: T5, ELF3 (Homo sapiens, UniProt P78545 1-371); settings: protein: recombinant; tags: N-terminal GST; dsDNA, one strand shown
T5 sequence: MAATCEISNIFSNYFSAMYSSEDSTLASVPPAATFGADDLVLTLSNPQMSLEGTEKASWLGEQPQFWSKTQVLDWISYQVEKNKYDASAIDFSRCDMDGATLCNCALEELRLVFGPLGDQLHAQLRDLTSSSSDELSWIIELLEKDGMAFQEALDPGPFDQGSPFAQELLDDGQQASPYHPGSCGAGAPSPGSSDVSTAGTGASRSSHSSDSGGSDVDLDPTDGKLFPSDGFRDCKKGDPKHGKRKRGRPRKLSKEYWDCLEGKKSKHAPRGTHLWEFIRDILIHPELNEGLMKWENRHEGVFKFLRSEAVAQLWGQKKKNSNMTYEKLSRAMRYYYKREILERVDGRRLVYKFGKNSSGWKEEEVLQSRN
Method in brief: as §1

CRX = CRX (Homo sapiens, UniProt O43186 1-299); settings: protein: recombinant; tags: N-terminal GST; dsDNA, one strand shown
CRX, sequence (O43186 whole entry): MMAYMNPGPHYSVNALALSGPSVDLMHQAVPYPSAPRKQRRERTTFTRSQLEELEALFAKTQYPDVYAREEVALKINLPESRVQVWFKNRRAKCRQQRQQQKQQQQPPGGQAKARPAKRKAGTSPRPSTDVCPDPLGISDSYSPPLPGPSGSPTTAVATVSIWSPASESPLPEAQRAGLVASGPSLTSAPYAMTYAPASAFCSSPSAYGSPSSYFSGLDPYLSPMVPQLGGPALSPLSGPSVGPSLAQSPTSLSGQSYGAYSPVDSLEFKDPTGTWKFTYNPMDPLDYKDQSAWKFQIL
Method in brief: as §1

ETV1 = ETV1 (Homo sapiens, UniProt P50549 1-477); settings: protein: recombinant; tags: N-terminal GST; dsDNA, one strand shown
ETV1, sequence (P50549 whole entry): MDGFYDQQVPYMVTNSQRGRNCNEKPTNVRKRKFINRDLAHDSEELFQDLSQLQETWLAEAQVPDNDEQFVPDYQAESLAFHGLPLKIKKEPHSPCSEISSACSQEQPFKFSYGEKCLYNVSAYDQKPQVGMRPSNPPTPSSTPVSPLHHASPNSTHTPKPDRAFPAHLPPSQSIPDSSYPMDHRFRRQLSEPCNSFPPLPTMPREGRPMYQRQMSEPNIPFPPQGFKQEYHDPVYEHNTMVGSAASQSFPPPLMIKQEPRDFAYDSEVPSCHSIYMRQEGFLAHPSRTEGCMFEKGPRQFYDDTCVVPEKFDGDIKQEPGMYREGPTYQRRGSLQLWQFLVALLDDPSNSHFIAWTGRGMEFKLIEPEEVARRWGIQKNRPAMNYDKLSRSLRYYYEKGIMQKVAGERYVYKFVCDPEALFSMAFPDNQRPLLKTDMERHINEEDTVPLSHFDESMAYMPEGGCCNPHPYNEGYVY
Method in brief: as §1

Q: Which results are given for CTAACG?
A: binding signal (FEV): 1.19 fold enrichment (6-mer frequency, TF over GST control); binding signal (ETV5): 1.19 fold enrichment (6-mer frequency, TF over GST control); binding signal (HSF1): 1.09 fold enrichment (6-mer frequency, TF over GST control); binding signal (SPIC): 1.04 fold enrichment (6-mer frequency, TF over GST control); binding signal (ELF4): 1.17 fold enrichment (6-mer frequency, TF over GST control); binding signal (ELK4): 1.19 fold enrichment (6-mer frequency, TF over GST control); binding signal (ETV2): 1.01 fold enrichment (6-mer frequency, TF over GST control); binding signal (ELF3): 1.18 fold enrichment (6-mer frequency, TF over GST control); binding signal (CRX): 1.1 fold enrichment (6-mer frequency, TF over GST control); binding signal (ETV1): 1.11 fold enrichment (6-mer frequency, TF over GST control)

Q: How did the binding signal (FEV) turn out when TGGCAA was run?
A: 1.17 fold enrichment (6-mer frequency, TF over GST control)

Q: And the binding signal (ETV5)?
A: 1.18 fold enrichment (6-mer frequency, TF over GST control)

Q: What about the binding signal (HSF1) of the same sequence?
A: 1.18 fold enrichment (6-mer frequency, TF over GST control)

Q: What about the binding signal (SPIC) of the same sequence?
A: 1.13 fold enrichment (6-mer frequency, TF over GST control)

Q: And the binding signal (ELF4)?
A: 1.21 fold enrichment (6-mer frequency, TF over GST control)

Q: And the binding signal (ELK4)?
A: 1.19 fold enrichment (6-mer frequency, TF over GST control)

Q: What about the binding signal (ETV2) of the same sequence?
A: 1.11 fold enrichment (6-mer frequency, TF over GST control)

Q: What about the binding signal (ELF3) of the same sequence?
A: 1.03 fold enrichment (6-mer frequency, TF over GST control)

Q: And the binding signal (CRX)?
A: 1.07 fold enrichment (6-mer frequency, TF over GST control)

Q: And the binding signal (ETV1)?
A: 1.16 fold enrichment (6-mer frequency, TF over GST control)

Q: With CTCCTG as the sequence, how does the binding signal (FEV) read?
A: 1.57 fold enrichment (6-mer frequency, TF over GST control)

Q: What about the binding signal (ETV5) of the same sequence?
A: 1.71 fold enrichment (6-mer frequency, TF over GST control)

Q: What about the binding signal (HSF1) of the same sequence?
A: 1.52 fold enrichment (6-mer frequency, TF over GST control)

Q: And the binding signal (SPIC)?
A: 1.37 fold enrichment (6-mer frequency, TF over GST control)

Q: And the binding signal (ELF4)?
A: 1.65 fold enrichment (6-mer frequency, TF over GST control)

Q: And the binding signal (ELK4)?
A: 1.35 fold enrichment (6-mer frequency, TF over GST control)

Q: What about the binding signal (ETV2) of the same sequence?
A: 1.62 fold enrichment (6-mer frequency, TF over GST control)

Q: And the binding signal (ELF3)?
A: 1.47 fold enrichment (6-mer frequency, TF over GST control)

Q: What about the binding signal (CRX) of the same sequence?
A: 1.46 fold enrichment (6-mer frequency, TF over GST control)

Q: What about the binding signal (ETV1) of the same sequence?
A: 1.79 fold enrichment (6-mer frequency, TF over GST control)

Q: What does the source list for TATAGA?
A: binding signal (FEV): 1.04 fold enrichment (6-mer frequency, TF over GST control); binding signal (ETV5): 1.08 fold enrichment (6-mer frequency, TF over GST control); binding signal (HSF1): 1.52 fold enrichment (6-mer frequency, TF over GST control); binding signal (SPIC): 1.04 fold enrichment (6-mer frequency, TF over GST control); binding signal (ELF4): 1.09 fold enrichment (6-mer frequency, TF over GST control); binding signal (ELK4): 1 fold enrichment (6-mer frequency, TF over GST control); binding signal (ETV2): 1.08 fold enrichment (6-mer frequency, TF over GST control); binding signal (ELF3): 1.17 fold enrichment (6-mer frequency, TF over GST control); binding signal (CRX): 1.45 fold enrichment (6-mer frequency, TF over GST control); binding signal (ETV1): 1.13 fold enrichment (6-mer frequency, TF over GST control)

Q: What does the source list for CTTACA?
A: binding signal (FEV): 1.18 fold enrichment (6-mer frequency, TF over GST control); binding signal (ETV5): 1.31 fold enrichment (6-mer frequency, TF over GST control); binding signal (HSF1): 1.31 fold enrichment (6-mer frequency, TF over GST control); binding signal (SPIC): 1.27 fold enrichment (6-mer frequency, TF over GST control); binding signal (ELF4): 1.25 fold enrichment (6-mer frequency, TF over GST control); binding signal (ELK4): 1.3 fold enrichment (6-mer frequency, TF over GST control); binding signal (ETV2): 1.28 fold enrichment (6-mer frequency, TF over GST control); binding signal (ELF3): 1.41 fold enrichment (6-mer frequency, TF over GST control); binding signal (CRX): 1.6 fold enrichment (6-mer frequency, TF over GST control); binding signal (ETV1): 1.24 fold enrichment (6-mer frequency, TF over GST control)

Q: For AACTTC, which binding signal (FEV) is on record?
A: 3.12 fold enrichment (6-mer frequency, TF over GST control)

Q: And the binding signal (ETV5)?
A: 2.71 fold enrichment (6-mer frequency, TF over GST control)

Q: What about the binding signal (HSF1) of the same sequence?
A: 2.02 fold enrichment (6-mer frequency, TF over GST control)

Q: What about the binding signal (SPIC) of the same sequence?
A: 2.83 fold enrichment (6-mer frequency, TF over GST control)

Q: What about the binding signal (ELF4) of the same sequence?
A: 2.44 fold enrichment (6-mer frequency, TF over GST control)

Q: What about the binding signal (ELK4) of the same sequence?
A: 2.34 fold enrichment (6-mer frequency, TF over GST control)

Q: And the binding signal (ETV2)?
A: 2.52 fold enrichment (6-mer frequency, TF over GST control)

Q: And the binding signal (ELF3)?
A: 2.39 fold enrichment (6-mer frequency, TF over GST control)

Q: What about the binding signal (CRX) of the same sequence?
A: 1.45 fold enrichment (6-mer frequency, TF over GST control)

Q: And the binding signal (ETV1)?
A: 2.6 fold enrichment (6-mer frequency, TF over GST control)

Q: Which binding signal (FEV) does the source give for CTATTG here?
A: 1.24 fold enrichment (6-mer frequency, TF over GST control)

Q: And the binding signal (ETV5)?
A: 1.31 fold enrichment (6-mer frequency, TF over GST control)

Q: What about the binding signal (HSF1) of the same sequence?
A: 1.1 fold enrichment (6-mer frequency, TF over GST control)

Q: And the binding signal (SPIC)?
A: 1.4 fold enrichment (6-mer frequency, TF over GST control)

Q: What about the binding signal (ELF4) of the same sequence?
A: 1.28 fold enrichment (6-mer frequency, TF over GST control)

Q: What about the binding signal (ELK4) of the same sequence?
A: 1.29 fold enrichment (6-mer frequency, TF over GST control)

Q: And the binding signal (ETV2)?
A: 1.31 fold enrichment (6-mer frequency, TF over GST control)

Q: What about the binding signal (ELF3) of the same sequence?
A: 1.39 fold enrichment (6-mer frequency, TF over GST control)

Q: What about the binding signal (CRX) of the same sequence?
A: 1.14 fold enrichment (6-mer frequency, TF over GST control)

Q: What about the binding signal (ETV1) of the same sequence?
A: 1.36 fold enrichment (6-mer frequency, TF over GST control)

Q: Which binding signal (FEV) does the source give for TTCCCC here?
A: 1.64 fold enrichment (6-mer frequency, TF over GST control)

Q: What about the binding signal (ETV5) of the same sequence?
A: 1.71 fold enrichment (6-mer frequency, TF over GST control)

Q: And the binding signal (HSF1)?
A: 1.42 fold enrichment (6-mer frequency, TF over GST control)

Q: What about the binding signal (SPIC) of the same sequence?
A: 1.87 fold enrichment (6-mer frequency, TF over GST control)

Q: And the binding signal (ELF4)?
A: 1.78 fold enrichment (6-mer frequency, TF over GST control)

Q: What about the binding signal (ELK4) of the same sequence?
A: 1.48 fold enrichment (6-mer frequency, TF over GST control)

Q: What about the binding signal (ETV2) of the same sequence?
A: 1.8 fold enrichment (6-mer frequency, TF over GST control)

Q: What about the binding signal (ELF3) of the same sequence?
A: 1.64 fold enrichment (6-mer frequency, TF over GST control)

Q: What about the binding signal (CRX) of the same sequence?
A: 1.44 fold enrichment (6-mer frequency, TF over GST control)

Q: What about the binding signal (ETV1) of the same sequence?
A: 1.69 fold enrichment (6-mer frequency, TF over GST control)
